The campaign covered roughly 39,000 compounds. About 3,300 (8.5%) were called active. Many of the other results were omitted from the sample, so actives are more common in it than they were.

64 compounds from the antibiotic and cytotoxicity screens of Wong et al. (2023) can be followed below.

This assay relates to HepG2. Put plainly: cytotoxicity call (relative viability < 0.9). The conditions noted are these: 10 µM.
In the case of `C[C@H]1CN([C@@H](C)CO)C(=O)c2cc(C#CC3CC3)cnc2O[C@H]1CN(C)S(=O)(=O)c1cccc(F)c1`, the cytotoxicity call was “inactive”.

Consider `COC(=O)c1c[nH]c(=S)n1C`, for which the cytotoxicity call is “inactive”.

For the compound `COc1c2ccoc2c(OC)c2oc(=O)ccc12`, the cytotoxicity call is “active”.

With `Cc1noc(C)c1NC(=O)Nc1ccc2c(c1)CC(=O)N([C@@H](C)CO)C[C@H](C)[C@@H](CN(C)C(=O)NC(C)C)O2`, the cytotoxicity call was “inactive”.

For the compound `C[C@@H]1CN([C@@H](C)CO)C(=O)Cc2cc(NS(=O)(=O)c3ccc(Cl)cc3)ccc2O[C@@H]1CN(C)Cc1ccc(Oc2ccccc2)cc1`, the cytotoxicity call is “active”.

For `C[C@@H]1CCCCO[C@H](CN(C)C(=O)Nc2ccc(F)cc2)[C@@H](C)CN([C@H](C)CO)C(=O)c2cc(NC(=O)Nc3ccccc3)ccc2O1`, the cytotoxicity call is “inactive”.

On to `COC(=O)C1=C(C)NC(C)=C(C(=O)OCCN2CCN(C(c3ccccc3)c3ccccc3)CC2)C1c1cccc([N+](=O)[O-])c1` (centres undefined), for which the cytotoxicity call is “active”.

`COc1ccc(NC(=O)Nc2ccc3c(c2)C(=O)N([C@H](C)CO)C[C@H](C)[C@H](CN(C)CC2CCCCC2)OCCCC[C@H](C)O3)cc1`: the cytotoxicity call is “inactive”.

As to `C[C@@H]1CN([C@@H](C)CO)C(=O)c2cc(NS(=O)(=O)c3ccccc3)ccc2O[C@@H](C)CCCCO[C@@H]1CN(C)C(=O)Nc1cccc2ccccc12`, the cytotoxicity call was “inactive”.

Consider `COc1ccc(-c2cc(=O)c3c(O)c(OC)c(OC)c(OC)c3o2)cc1OC`, for which the cytotoxicity call was “active”.

In the case of `Cc1ccc(S(=O)(=O)Nc2ccc3c(c2)C(=O)N([C@@H](C)CO)C[C@@H](C)[C@H](CN(C)C(=O)Nc2ccc(C(F)(F)F)cc2)OCCCC[C@@H](C)O3)cc1`, the cytotoxicity call is “inactive”.

Take `C[C@H]1CCCCO[C@@H](CN(C)Cc2ccncc2)[C@@H](C)CN([C@@H](C)CO)C(=O)c2cc(NC(=O)NC3CCCCC3)ccc2O1`: the cytotoxicity call was “inactive”.

With `O=C(O)c1csc2ccccc12`, the cytotoxicity call was “inactive”.

With `C[C@H]1CN([C@@H](C)CO)C(=O)c2cc(NC(=O)CCCCCC(=O)Nc3ccccc3N)ccc2O[C@@H]1CN(C)C(=O)Nc1ccc(C(F)(F)F)cc1`, the cytotoxicity call was “inactive”.

Consider `Cn1cc(N2C[C@]3(COCCN(C(=O)C4(C#N)CC4)C3)OCC2=O)cn1`, for which the cytotoxicity call is “inactive”.

In the case of `CC(C)NC(=O)N(C)C[C@@H]1Oc2ccc(NC(=O)Cn3cnnn3)cc2C(=O)N([C@H](C)CO)C[C@@H]1C`, the cytotoxicity call is “inactive”.

As to `C[C@@H]1CN([C@@H](C)CO)C(=O)c2cccc(NC(=O)c3nc4ccccc4s3)c2O[C@H]1CN(C)C(=O)Nc1ccc(C(F)(F)F)cc1`, the cytotoxicity call is “active”.

Regarding `C=CCNS(=O)(=O)c1cccc2nonc12`, the cytotoxicity call is “inactive”.

Regarding `Cc1cc2nc3c(=O)[nH]c(=O)nc-3n(C[C@H](O)[C@H](O)[C@H](O)COP(=O)(O)O)c2cc1C`, the cytotoxicity call is “inactive”.

In the case of `CCS(=O)(=O)N1C[C@]2(CN(Cc3ccc4c(c3)OCO4)[C@H](CO)c3c2c2ccc(cc2n3C)OC)C1`, the cytotoxicity call was “inactive”.

Consider `O=C(C1CC1)N1CCCN(C(=O)C2CC2)CC1`, for which the cytotoxicity call is “inactive”.

With `c1coc(CNC[C@H]2Cn3nncc3CO2)c1`, the cytotoxicity call was “inactive”.

Regarding `C[C@H](CO)N1C[C@H](C)[C@@H](CN(C)CC2CCCCC2)OCCCC[C@H](C)Oc2ccc(NC(=O)C3CCCCC3)cc2C1=O`, the cytotoxicity call is “inactive”.

For `CO[C@@H]1CN(C)C(=O)c2ccc(NC(=O)CC(F)(F)F)cc2OC[C@@H](C)N(C(=O)C2CCOCC2)C[C@@H]1C`, the cytotoxicity call was “inactive”.

As for `C[C@@H]1CCCCO[C@@H](CN(C)C(=O)C2CCCCC2)[C@@H](C)CN([C@@H](C)CO)C(=O)c2cc(NC(=O)Nc3ccc(F)cc3)ccc2O1`, the cytotoxicity call was “inactive”.

Regarding `C[C@H](CO)N1C[C@H](C)[C@H](CN(C)S(=O)(=O)c2ccc(F)cc2)Oc2c(NC(=O)Nc3cccc4ccccc34)cccc2C1=O`, the cytotoxicity call was “inactive”.

For `CC(O)(P(=O)(O)O)P(=O)(O)O`, the cytotoxicity call was “inactive”.

In the case of `C[C@H](CO)N1C[C@H](C)[C@H](CN(C)C(=O)Nc2ccc(C(F)(F)F)cc2)Oc2ccc(NC(=O)Cc3ccccc3)cc2CC1=O`, the cytotoxicity call is “inactive”.

For the compound `COc1cc(C=CC(=O)C=C(O)C=Cc2ccc(O)c(OC)c2)ccc1O`, the cytotoxicity call is “active”.

`COc1ccc(-n2c(N)cc(=O)[nH]c2=O)cc1`: the cytotoxicity call is “inactive”.

In the case of `CCCNC(=O)C[C@H]1CC[C@@H]2[C@H](COc3ccc(NS(=O)(=O)c4ccccc4C)cc3C(=O)N2C)O1`, the cytotoxicity call is “inactive”.

Take `C[C@@H]1CN([C@H](C)CO)C(=O)c2cc(C#Cc3ccccn3)cnc2O[C@H]1CN(C)C(=O)CCN1CCCCC1`: the cytotoxicity call was “inactive”.

In the case of `C[C@@H]1CN([C@@H](C)CO)C(=O)Cc2cc(NS(=O)(=O)c3cn(C)cn3)ccc2O[C@H]1CN(C)S(=O)(=O)c1ccc(Cl)cc1`, the cytotoxicity call was “inactive”.

Take `CCCCCOc1ccc(-c2ccc(-c3ccc(C(=O)N[C@H]4C[C@@H](O)[C@@H](O)NC(=O)[C@@H]5[C@@H](O)[C@@H](C)CN5C(=O)[C@H]([C@@H](C)O)NC(=O)[C@H]([C@H](O)[C@@H](O)c5ccc(O)cc5)NC(=O)[C@@H]5C[C@@H](O)CN5C(=O)[C@H]([C@@H](C)O)NC4=O)cc3)cc2)cc1`: the cytotoxicity call was “active”.

With `Cc1noc(C)c1S(=O)(=O)Nc1ccc2c(c1)CC(=O)N([C@H](C)CO)C[C@@H](C)[C@@H](CN(C)S(=O)(=O)c1ccc(Cl)cc1)O2`, the cytotoxicity call is “inactive”.

As for `C[C@@H]1CN([C@@H](C)CO)C(=O)Cc2cc(NC(=O)Nc3ccc(C(F)(F)F)cc3)ccc2O[C@H]1CN(C)C(=O)Nc1ccc2c(c1)OCO2`, the cytotoxicity call was “inactive”.

As for `COc1ccc(NC(=O)Nc2cccc3c2O[C@@H](CN(C)C(=O)Nc2cccc4ccccc24)[C@H](C)CN([C@@H](C)CO)C3=O)cc1`, the cytotoxicity call was “inactive”.

For `CC(C)(C)c1ccc(NC(=O)c2ccc(C(C)(C)C)s2)cc1`, the cytotoxicity call is “inactive”.

As for `C[C@@H]1CN([C@@H](C)CO)S(=O)(=O)c2ccc(C3=CCCC3)cc2O[C@@H]1CN(C)C(=O)C1CCOCC1`, the cytotoxicity call is “inactive”.

Consider `COc1ccc(S(=O)(=O)Nc2ccc3c(c2)[C@@H]2C[C@H](CC(=O)NCC4CC4)O[C@@H](CO)[C@@H]2O3)cc1`, for which the cytotoxicity call was “inactive”.

For the compound `COc1cc(C=CC(=O)O)cc(OC)c1OC`, the cytotoxicity call is “inactive”.

In the case of `O=C(N[C@H]1CC[C@H](CCNS(=O)(=O)c2ccc(F)cc2)O[C@H]1CO)C1CC1`, the cytotoxicity call was “inactive”.

In the case of `C[C@@H]1CCCCO[C@@H](CN(C)C(=O)Nc2cccc3ccccc23)[C@H](C)CN([C@@H](C)CO)C(=O)c2cc(NS(=O)(=O)c3cccs3)ccc2O1`, the cytotoxicity call was “inactive”.

In the case of `C[C@H](CO)N1C[C@H](C)[C@H](CN(C)CC2CCCCC2)OCCCC[C@H](C)Oc2ccc(NS(=O)(=O)c3ccc(Cl)cc3)cc2C1=O`, the cytotoxicity call was “active”.

In the case of `COc1ccc(NC(=O)N(C)C[C@H]2Oc3ccc(NS(=O)(=O)c4cn(C)cn4)cc3CC(=O)N([C@@H](C)CO)C[C@H]2C)cc1`, the cytotoxicity call is “inactive”.

Consider `Cc1ccc(S(=O)(=O)N(C)C[C@H]2Oc3c(NC(=O)C4CCOCC4)cccc3C(=O)N([C@@H](C)CO)C[C@H]2C)cc1`, for which the cytotoxicity call is “inactive”.

With `COc1ccc(S(=O)(=O)Nc2ccc3c(c2)C(=O)N([C@H](C)CO)C[C@@H](C)[C@@H](CN(C)S(=O)(=O)c2ccc(C)cc2)O3)cc1`, the cytotoxicity call was “inactive”.

As for `C[C@@H]1CN([C@H](C)CO)C(=O)c2cccc(NC(=O)Nc3ccc4c(c3)OCO4)c2O[C@H]1CN(C)C(=O)Nc1ccc(C(F)(F)F)cc1`, the cytotoxicity call was “inactive”.

Turning to `COc1ccc(NC(=O)Nc2ccc3c(c2)[C@H]2C[C@H](CC(=O)NCc4ccccn4)O[C@@H](CO)[C@H]2O3)cc1`, the cytotoxicity call was “inactive”.

With `COc1ccc(COCC23Oc4ccccc4[C@H]([C@H]2CO)n2c(c4ccccc4c(-c4ccccc4)c2=O)N3C)cc1`, the cytotoxicity call was “active”.

`COc1ccc(S(=O)(=O)N(C)C[C@H]2OCCCC[C@@H](C)Oc3ccc(NC(=O)Nc4cccc5ccccc45)cc3C(=O)N([C@H](C)CO)C[C@H]2C)cc1`: the cytotoxicity call was “inactive”.

As to `COc1ccc(S(=O)(=O)Nc2ccc3c(c2)C(=O)N([C@@H](C)CO)C[C@H](C)[C@H](CN(C)C(=O)Nc2ccc(C(F)(F)F)cc2)OCCCC[C@H](C)O3)cc1`, the cytotoxicity call is “inactive”.

For `O=C(C1=C[C@H](c2csc3ccccc23)C[C@H](OCc2ccc(CO)cc2)O1)N1CCN(Cc2ccccc2)CC1`, the cytotoxicity call is “inactive”.

With `C[C@@H]1CN([C@H](C)CO)C(=O)Cc2cc(NC(=O)c3ccncc3)ccc2O[C@@H]1CN(C)C(=O)Nc1ccc2c(c1)OCO2`, the cytotoxicity call is “inactive”.

As for `C[C@H](CO)N1C[C@H](C)[C@@H](CN(C)Cc2ccc(C(F)(F)F)cc2)OCCCC[C@H](C)Oc2ccc(NC(=O)Nc3ccc4c(c3)OCO4)cc2C1=O`, the cytotoxicity call is “inactive”.

Turning to `C[C@H](CO)N1C[C@H](C)[C@H](CN(C)S(=O)(=O)c2ccccc2)Oc2ccc(NS(=O)(=O)c3ccc(F)cc3)cc2C1=O`, the cytotoxicity call is “inactive”.

With `C[C@@H]1CCCCO[C@@H](CN(C)Cc2ccc(Cl)c(Cl)c2)[C@@H](C)CN([C@H](C)CO)C(=O)c2cc(NC(=O)CCC(F)(F)F)ccc2O1`, the cytotoxicity call is “inactive”.

For `O=C(O)CCN1C(=O)NC2(CCCC2)C1=O`, the cytotoxicity call is “inactive”.

For `C[C@@H]1CCCCO[C@H](CN(C)Cc2ccc(C(F)(F)F)cc2)[C@H](C)CN([C@H](C)CO)C(=O)c2cc(NC(=O)Nc3ccccc3)ccc2O1`, the cytotoxicity call is “active”.

Consider `Cc1noc(C)c1S(=O)(=O)Nc1cccc2c1O[C@H](CN(C)Cc1ccc(C(=O)O)cc1)[C@H](C)CN([C@@H](C)CO)C2=O`, for which the cytotoxicity call was “inactive”.

In the case of `C[C@H](CO)N1C[C@H](C)[C@@H](CN(C)Cc2ccc(Cl)c(Cl)c2)Oc2ccc(NC(=O)Nc3cccc4ccccc34)cc2CC1=O`, the cytotoxicity call is “inactive”.

In the case of `COc1cccc2c1C(=O)c1c(O)c3c(c(O)c1C2=O)C[C@@](O)(C(=O)CO)C[C@@H]3O[C@H]1C[C@H](N)[C@@H](O)[C@H](C)O1`, the cytotoxicity call was “active”.

In the case of `C[C@@H]1CN([C@@H](C)CO)C(=O)c2cc(NC(=O)c3ccccc3)ccc2O[C@@H](C)CCCCO[C@@H]1CN(C)C(=O)Nc1ccc(C(F)(F)F)cc1`, the cytotoxicity call was “active”.

As to `C[C@@H]1CN([C@@H](C)CO)C(=O)c2ccccc2-c2ccccc2CO[C@@H]1CN(C)C(=O)Nc1ccccc1C(F)(F)F`, the cytotoxicity call was “active”.
